Results reported in PubChem BioAssay AID1159580 (chemical genetic matrix, 2015).
Where “and” joins values, the source holds several entries; their conditions need not be identical. Equal values may be shown once. Out of some 5,500 compounds screened, about 2,000 (36%) were called active. Not shown: some 18% with an inconclusive outcome. Rule as the data show it: active = normalized growth mostly below about 0.91 (no sharp cut-off); inconclusive = no clear call, values can overlap the other calls; inactive = mostly above about 0.92. The list shows a part of the results.

Test: chemical genetic growth profiling, strain panel (AID 1159580);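 also: tested at 20 µM; growth read once vehicle control cultures reached saturation at 30 °C; 1 = growth at the plate median or of vehicle wells; lower values mean less growth of the strain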
Details: S. cerevisiae deletion strains, growth OD

Measured: normalized growth

Cc1cc(CC(=O)O)n(C)c1C(=O)c1ccc(Cl)cc1
inactive: locus YAL013W, strain DEP1, hits give low values 1 | locus YAL021C, strain ccr4, hits give low values 1 | locus YAL026C, strain drs2, hits give low values 1.04 | locus YAL030W, strain snc1, hits give low values 1.01 | locus YBL061C, strain skt5, hits give low values 1.04 | locus YBR009C, strain hhf1, hits give low values 0.999 | locus YBR021W, strain FUR4, hits give low values 0.979 | locus YBR023C, strain chs3, hits give low values 1.03 | locus YBR171W, strain sec66, hits give low values 1.04 | locus YBR229C, strain ROT2, hits give low values 0.997 | locus YBR231C, strain swc5, hits give low values 1.02 | locus YBR279W, strain paf1, hits give low values 1.02 | locus YCL011C, strain gbp2, hits give low values 1.03 | locus YCL016C, strain dcc1, hits give low values 1.04 | locus YCL029C, strain bik1, hits give low values 1.02 | locus YCL061C, strain MRC1, hits give low values 1.03 | locus YCL069W, strain vba3, hits give low values 1.04 | locus YCR088W, strain abp1, hits give low values 1.03 | locus YDL005C, strain med2, hits give low values 1.02 | locus YDL035C, strain GPR1, hits give low values 0.989 | locus YDL040C, strain nat1, hits give low values 1.02 | locus YDL074C, strain BRE1, hits give low values 0.978 | locus YDL101C, strain DUN1, hits give low values 1 | locus YDL134C, strain PPH21, hits give low values 1 | locus YDL185W, strain tfp1, hits give low values 0.997 | locus YDL192W, strain arf1, hits give low values 1.01 | locus YDR001C, strain nth1, hits give low values 1.02 | locus YDR069C, strain doa4, hits give low values 1.01 | locus YDR101C, strain arx1, hits give low values 1.01 | locus YDR137W, strain rgp1, hits give low values 1.04 | locus YDR150W, strain NUM1, hits give low values 0.998 | locus YDR159W, strain sac3, hits give low values 1.02 | locus YDR162C, strain NBP2, hits give low values 0.997 | locus YDR195W, strain ref2 1.02 | locus YDR297W, strain sur2, hits give low values 1.03 | locus YDR318W, strain mcm21, hits give low values 1 | locus YDR334W, strain swr1, hits give low values 1.03 | locus YDR335W, strain msn5, hits give low values 1.03 | locus YDR388W, hits give low values 0.998 | locus YDR392W, strain spt3, hits give low values 1.02 | locus YDR502C, strain sam2, hits give low values 0.995 | locus YEL003W, strain gim4, hits give low values 1.02 | locus YEL037C, strain rad23, hits give low values 1.02 | locus YEL061C, strain CIN8 (second series), hits give low values 1.03 | locus YEL061C, strain CIN8, hits give low values 1 | locus YER015W, strain faa2, hits give low values 1.03 | locus YER016W, strain bim1, hits give low values 1.04 | locus YER110C, hits give low values 1 | locus YER111C, strain swi4, hits give low values 1.02 | locus YER155C, strain BEM2 (second series), hits give low values 1.01 | locus YER155C, strain BEM2, hits give low values 0.982 | locus YER167W, strain BCK2, hits give low values 0.992 | locus YFR010W, strain ubp6, hits give low values 1.01 | locus YGL078C, strain dbp3, hits give low values 1 | locus YGL086W, strain mad1, hits give low values 0.998 | locus YGL167C, strain pmr1, hits give low values 1.02 | locus YGL173C, strain kem1, hits give low values 1.02 | locus YGL227W, strain vid30, hits give low values 1.02 | locus YGL240W, strain doc1, hits give low values 1 | locus YGL248W, strain PDE1, hits give low values 0.998 | locus YGL253W, strain hxk2, hits give low values 1.04 | locus YGR078C, strain PAC10, hits give low values 0.988 | locus YGR135W, strain pre9, hits give low values 0.988 | locus YGR229C, strain SMI1, hits give low values 0.998 | locus YGR252W, strain gcn5, hits give low values 0.945 | locus YHR013C, strain ard1, hits give low values 1.05 | locus YHR027C, strain rpn1, hits give low values 1.02 | locus YHR030C, strain SLT2, hits give low values 1 and 1.02 | locus YHR079C, strain IRE1 (second series), hits give low values 1 | locus YHR079C, strain IRE1, hits give low values 1.02 | locus YHR094C, strain hxt1, hits give low values 1 | locus YHR129C, strain ARP1, hits give low values 0.998 | locus YHR142W, strain chs7, hits give low values 1.05 | locus YHR200W, strain rpn10, hits give low values 1.01 | locus YIL066C, strain RNR3, hits give low values 0.994 | locus YIL073C, strain SPO22, hits give low values 1.02 | locus YIL125W, strain kgd1, hits give low values 1.01 | locus YIR030C, strain dcg1, hits give low values 1.01 | locus YJL092W, strain hpr5, hits give low values 1.03 | locus YJL095W, strain BCK1 (second series), hits give low values 1.03 | locus YJL095W, strain BCK1, hits give low values 0.959 and 1.01 | locus YJL115W, strain asf1, hits give low values 1.01 | locus YJL129C, strain trk1, hits give low values 1.06 | locus YJL134W, strain LCB3, hits give low values 1 | locus YJL154C, strain vps35, hits give low values 1.02 | locus YJL164C, strain tpk1, hits give low values 1.02 | locus YJL166W, strain qcr8, hits give low values 1.03 | locus YJL168C, strain set2, hits give low values 1.01 | locus YJL187C, strain SWE1 (second series), hits give low values 0.998 | locus YJL187C, strain SWE1, hits give low values 1.01 | locus YJR043C, strain POL32, hits give low values 0.997 | locus YJR066W, strain TOR1, hits give low values 0.954
